# Structures can show the parent of a compound that is named as a salt.
# Assays:
# Assay in all cases: Euclidean distance of Cell Painting phenotypic profile (signed KS, 77 features) to DMSO centroid (dimensionless distance); 5 or 10 uM (library dependent); higher = stronger phenotypic change vs DMSO (phenoactivity)
# Details in all cases: 48 h
# 786-O = tested on: 786-O
# Method in brief: (§1)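 Five cancer lines and a healthy fibroblast line received library compounds at 10 or 5 uM (library-dependent, 0.1% DMSO final) for 48 h. Stained cells were imaged confocally at 20X (9 fields/well). Harmony extracted 77 features, each scored as a signed Kolmogorov-Smirnov statistic against same-plate vehicle wells. Profiles were plate-position corrected, correlation-weighted and replicate-averaged at the top dose. Phenoactivity is the Euclidean distance from each profile to the median vehicle profile.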
# A549 = tested on: A549
# Method in brief: as §1
# DU145 = tested on: DU145
# Method in brief: as §1
# FB = tested on: FB
# Method in brief: as §1
# HEPG2 = tested on: HEPG2
# Method in brief: as §1
# OVCAR4 = tested on: OVCAR4
# Method in brief: as §1
Compound,Euclidean distance (786-O),Euclidean distance (A549),Euclidean distance (DU145),Euclidean distance (FB),Euclidean distance (HEPG2),Euclidean distance (OVCAR4)
CC(C)(C)NC[C@H](O)c1ccc(O)c(CO)c1 [levalbuterol tartrate],0.685,0.326,0.582,0.969,0.566,0.907
Nc1ncn([C@@H]2O[C@H](CO)[C@@H](O)[C@H]2O)c(=O)n1 [Azacitidine],1.87,1.89,1.92,2.79,1.69,1.33
O=C(/C=C/c1ccc(O)c(O)c1)O[C@H](Cc1ccc(O)c(O)c1)C(=O)O [Rosmarinic acid],0.778,0.874,0.818,0.847,0.532,0.722
CC1(C)S[C@@H]2[C@H](NC(=O)Cc3ccccc3)C(=O)N2[C@H]1C(=O)O [Benzylpenicillin potassium],1.15,0.89,1.18,0.93,0.711,1.48
Nc1nc(NC2CC2)c2ncn([C@H]3C=C[C@@H](CO)C3)c2n1 [Abacavir sulfate],1.09,1.86,1.39,1.19,0.688,1.74
COc1cc(Cc2cnc(N)nc2N)cc(OC)c1OC [Trimethoprim],1.42,0.849,0.917,1.39,0.86,1.12
CC(C)(Sc1cc(C(C)(C)C)c(O)c(C(C)(C)C)c1)Sc1cc(C(C)(C)C)c(O)c(C(C)(C)C)c1 [Probucol],0.793,0.681,0.734,0.921,1.07,1.14
CCCC(C)NC(=O)c1ccc(Cl)c(Cl)c1 (stereo not drawn),0.75,0.663,0.911,1.24,0.75,0.568
C#Cc1cccc(Nc2ncnc3cc(OCCOC)c(OCCOC)cc23)c1 [Erlotinib],1.68,2.34,1.94,3.62,0.991,1.87
COc1cnc(-n2cnc(C)n2)c2[nH]cc(C(=O)C(=O)N3CCN(C(=O)c4ccccc4)CC3)c12,1.35,0.841,0.792,0.569,1.32,0.969
CC(N)C12CC3CC(CC(C3)C1)C2 (stereo not drawn) [Rimantadine],0.735,0.64,0.671,1.35,0.621,1.37
Cc1cc(S(=O)(=O)O)c2c(C)ccc(C(C)C)cc1-2 [Sodium gualenate],1.2,0.401,0.867,1.3,1.18,1.13
C/C(=C\c1ccc(C(=O)O)cc1)c1ccc2c(c1)C(C)(C)CCC2(C)C [TTNPB (Arotinoid Acid)],0.687,1.39,1.07,2.49,1.61,1.35
C[C@H](CCC(=O)O)[C@H]1CC[C@H]2[C@@H]3C[C@H](O)[C@@H]4C[C@H](O)CC[C@]4(C)[C@H]3CC[C@]12C [Hyodeoxycholic acid (HDCA)],1.08,0.973,0.585,0.898,0.401,1.37
CC(C)[C@@H](C)/C=C/[C@@H](C)[C@H]1CC[C@H]2C3=CC=C4C[C@@H](O)CC[C@]4(C)[C@H]3CC[C@]12C [Ergosterol],1.2,1.36,1.1,0.707,0.946,1.17
CCCc1ncc(C[n+]2ccccc2C)c(N)n1 [Amprolium HCl],1.47,0.883,1.08,1.27,0.679,1.39
CC(C)c1noc(N2CCC(COc3ccc(-c4ccc(S(C)(=O)=O)cc4)nc3)CC2)n1,1.17,1.53,0.872,0.701,0.585,0.984
CC[C@H](NC(=O)[C@H](C)NC)C(=O)N1C[C@@H](O)C[C@H]1Cc1c(-c2[nH]c3cc(F)ccc3c2C[C@@H]2C[C@H](O)CN2C(=O)[C@H](CC)NC(=O)[C@H](C)NC)[nH]c2cc(F)ccc12 [Birinapant],1.15,1.08,2.69,1.06,2.95,1.97
C=CCN1CCCC1CNC(=O)c1cc2nn[nH]c2cc1OC (stereo not drawn) [Alizapride HCl],0.796,1.43,1.04,1.13,1.28,0.984
CCCC(=O)Nc1cccc(NC(=O)c2ccccc2Br)c1,1.43,1.02,1.04,1.14,1.27,0.946
CC12CCC(CC1=O)C2(C)C (stereo not drawn) [Camphor],0.669,0.742,0.875,0.818,0.352,1.67
O=C1CCCC(=O)C1C(=O)c1ccc(C(F)(F)F)cc1[N+](=O)[O-] [Nitisinone],1.12,0.58,1.2,1,0.455,1.09
CC/C=C(\C(=O)N[C@@H]1C(=O)N2C(C(=O)OCOC(=O)C(C)(C)C)=C(COC(N)=O)CS[C@H]12)c1csc(N)n1 [Cefcapene Pivoxil Hydrochloride],1.24,0.833,2.69,0.746,0.54,0.898

# Reference: the supplement of paper PMC10127200
